Assay results as given in PubChem BioAssay (Tox21).
Results filed as inconclusive are left out. The source made the active and inactive calls. Unless noted, calls come from the whole dose curve.

Assays:
[1] = Nuclear factor erythroid 2-related factor 2/antioxidant responsive element (Nrf2/ARE) small molecule agonists: qHTS cell viability counter screen in human keratinocytes (AID 1919968; active = well fitted curve in the direction sought with a large enough effect in the repeat runs; an effect the other way counts as inactive or inconclusive; note: nearly all actives have a fitted effect of over 55% in size)
Summary of the method: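 CellTiter-Fluor fluorescence, read 1 h after reagent, gave viability in the same wells as the ARE-luciferase assay. KeratinoSens cells (1,500/well) had 23 h compound exposure at 37 C/5% CO2 following 5 h plating.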

[2] = Nuclear factor erythroid 2-related factor 2/antioxidant responsive element (Nrf2/ARE) small molecule agonists: luciferase reporter gene qHTS assay in human keratinocytes (AID 1919969); note: nearly all actives have a fitted effect of over 35% in size
[3] = target: Gonadotropin-releasing hormone receptor (Homo sapiens) (UniProt P30968); assay: Human gonadotropin-releasing hormone receptor (GnRHR) small molecule agonists, calcium flux assay in GnRHR-HEK293 cells (AID 1920063); note: nearly all actives have a fitted effect of over 35% in size
Summary of the method: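 Agonist mode: compounds at 15 concentrations, in triplicate, went onto calcium dye-loaded GnRHR-HEK293 cells. Intracellular calcium was then followed as 480/540 nm fluorescence at 1 s intervals over 3 min.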

[4] = target: KiSS-1 receptor (Homo sapiens) (UniProt Q969F8); assay: Human kisspeptin (KISS1R) small molecule agonists, calcium flux assay in KISS1R-HEK293 cells (AID 1920064; active = well fitted curve in the direction sought with a large enough effect in the repeat runs; an effect the other way counts as inactive or inconclusive)
Summary of the method: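 Agonist mode: intracellular calcium rise tracked at 1 s intervals over 3 min (480/540 nm) immediately after compound addition to dye-loaded KISS1R-HEK293 stable cells. Each compound tested at 15 concentrations in triplicate.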

[5] = G protein-coupled receptor (GPCR) small molecule agonists, calcium flux assay: HEK293 wild type cell line counter screen (AID 1920065)
Summary of the method: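 Calcium flux counter screen: compound added in agonist mode at 15 concentrations in triplicate to dye-loaded parental HEK293 cells. Fluorescence (480/540) read kinetically for 3 min; ATP served as positive control.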

[6] = p53 small molecule agonists, cell-based qHTS assay with human liver microsomes (AID 1963577);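 note: p53 response element beta-lactamase reporter cells with liver microsomes plus NADPH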
Summary of the method: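 p53RE-bla cells; 5 h settle, 37 C/5% CO2; cpd + HLM 0.5 mg/mL + NADPH 0.5 mg/mL (final); 16 h 37 C; LiveBLAzer 2 h RT dark; fluorescence readout.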

[7] = p53 small molecule agonists, cell-based qHTS assay with rat liver microsomes (AID 1963578)
Summary of the method: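 Rat liver microsome activation: microsomes 0.5 mg/mL, NADPH 0.5 mg/mL final; p53RE-bla cells, 16 h 37 C; LiveBLAzer readout, 2 h RT dark.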

[8] = p53 small molecule agonists, cell-based qHTS assay with human liver microsomes: qHTS cell viability counter screen (AID 1963579); note: nearly all actives have a fitted effect of over 45% in size
Summary of the method: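 Luminescent CellTiter-Glo read-out, 30 min at room temperature, gauged cytotoxicity in p53RE-bla cells exposed 16 h at 37 C to DMSO-dissolved compounds with metabolic activation by human liver microsomes and NADPH, each 0.5 mg/mL final.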

[9] = p53 small molecule agonists, cell-based qHTS assay with rat liver microsomes: qHTS cell viability counter screen (AID 1963580); note: nearly all actives have a fitted effect of over 45% in size
Summary of the method: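 Cytotoxicity counter screen: intracellular ATP measured by CellTiter-Glo luminescence in the same wells as the beta-lactamase reporter read, on HCT-116 p53RE-bla cells exposed 16 h at 37 C to compounds with rat liver microsomes and NADPH, each 0.5 mg/mL final.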

[10] = p53 small molecule agonists, cell-based qHTS assay: qHTS cell viability counter screen (AID 1963581); note: nearly all actives have a fitted effect of over 45% in size
Summary of the method: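 Counter screen read by CellTiter-Glo luminescence (ATP content, 30 min at room temperature), run in the same wells as the beta-lactamase reporter read. HCT-116 p53RE-bla cells saw compounds for 16 h at 37 C.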

[11] = p53 small molecule agonists, cell-based qHTS assay (AID 1963582; active = well fitted activation curve with a large enough effect in the signal ratio in the repeat runs, not every such curve was filed as active; the % refers to the signal ratio)
Summary of the method: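 Read-out is beta-lactamase FRET fluorescence after 2 h at room temperature with LiveBLAzer B/G substrate. p53 response element-bla cells were treated 16 h at 37 C with compounds in DMSO, added 5 h after seeding.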

[12] = cAMP Responsive Elements (CRE) small molecule agonists, cell-based qHTS assay (AID 1963590)
Summary of the method: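 Agonist mode: compound added to CRE-bla HEK 293T cells (2,000/well, 18 h after plating) for 3 h at 37 C/5% CO2. Reporter activity detected via FRET beta-lactamase substrate, 2 h room-temperature loading.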

[13] = target: Beta-2 adrenergic receptor (Homo sapiens) (UniProt P07550); assay: Adrenergic beta2 receptor (ADRB2) small molecule antagonists, cell-based qHTS assay (AID 1963592); note: series mostly up to about 92 µM; nearly all actives have a fitted effect of over 50% in size
Summary of the method: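 Assay format: CHO-ADRB2 cells, 18-20hr seeding at 37C/5% CO2, then compound plus 1nM isoproterenol agonist mix for 0.5hr RT. Homogeneous time-resolved fluorescence cAMP detection after 1hr, expressed as 665/615 nm ratio.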

[14] = target: D(2) dopamine receptor (Homo sapiens) (UniProt P14416); assay: Dopamine D2 receptor (DRD2) small molecule agonists, cell-based qHTS assay (AID 1963594); note: nearly all actives have a fitted effect of over 35% in size
Summary of the method: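 HEK293 cells stably expressing human DRD2, pre-treated with PDE inhibitor Ro20-1724 (0.1 mM final) and compound 10 min at room temperature, then stimulated with NKH477 (200nM […]) for 30 min. cAMP read by HTRF (665/620 nm).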

[15] = target: D(2) dopamine receptor (Homo sapiens) (UniProt P14416); assay: Dopamine D2 receptor (DRD2) small molecule antagonists, cell-based qHTS assay (AID 1963595; active = well fitted inhibition curve with a large enough effect in the signal ratio in the repeat runs, with a control signal flat; the % refers to the signal ratio)
Summary of the method: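 HTRF cAMP read-out at 665 and 620 nm emission (340 nm excitation). Antagonist mode: compounds were tested against 12 nM quinpirole in DRD2-HEK293 cells, with 200 nM NKH477 raising cAMP and 0.1 mM Ro20-1724 blocking its breakdown.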

[16] = cAMP Responsive Elements (CRE) small molecule antagonists, cell-based qHTS assay (AID 1963591; active = well fitted inhibition curve with a large enough effect in the signal ratio in the repeat runs, not every such curve was filed as active; the % refers to the signal ratio)
Summary of the method: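 Antagonist mode: compounds are added alongside the adenylyl cyclase activator NKH477 (0.25 uM final) to CRE-bla HEK293T cells for 3 h. LiveBLAzer FRET substrate, 2 h at room temperature, reports bla expression.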
% is set by controls: 0 for no effect and ±100 for the full control effect.

Sequence of Beta-2 adrenergic receptor (Homo sapiens) (P07550 whole entry, looked up): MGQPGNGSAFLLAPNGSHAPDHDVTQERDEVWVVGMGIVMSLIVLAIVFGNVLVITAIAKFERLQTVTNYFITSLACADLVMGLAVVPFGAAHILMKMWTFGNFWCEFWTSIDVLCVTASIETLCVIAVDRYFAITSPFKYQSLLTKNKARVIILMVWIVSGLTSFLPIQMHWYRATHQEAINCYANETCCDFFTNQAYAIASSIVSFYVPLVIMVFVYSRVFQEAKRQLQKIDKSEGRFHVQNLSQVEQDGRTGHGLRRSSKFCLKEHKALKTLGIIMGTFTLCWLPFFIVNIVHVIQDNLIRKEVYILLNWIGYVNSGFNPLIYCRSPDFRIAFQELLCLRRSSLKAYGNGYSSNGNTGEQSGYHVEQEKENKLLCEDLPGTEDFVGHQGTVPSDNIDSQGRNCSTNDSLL
Sequence of Gonadotropin-releasing hormone receptor (Homo sapiens) (P30968 whole entry, looked up): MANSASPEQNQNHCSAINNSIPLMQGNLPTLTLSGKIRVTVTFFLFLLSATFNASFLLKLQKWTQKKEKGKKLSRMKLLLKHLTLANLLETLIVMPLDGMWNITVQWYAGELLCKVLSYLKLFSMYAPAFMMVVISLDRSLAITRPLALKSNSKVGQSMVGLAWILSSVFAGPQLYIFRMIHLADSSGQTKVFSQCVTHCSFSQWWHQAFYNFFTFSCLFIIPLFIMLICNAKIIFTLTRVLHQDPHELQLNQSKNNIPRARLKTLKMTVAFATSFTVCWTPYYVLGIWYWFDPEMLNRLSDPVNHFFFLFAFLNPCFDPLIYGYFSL
Sequence of D(2) dopamine receptor (Homo sapiens) (P14416 whole entry, looked up): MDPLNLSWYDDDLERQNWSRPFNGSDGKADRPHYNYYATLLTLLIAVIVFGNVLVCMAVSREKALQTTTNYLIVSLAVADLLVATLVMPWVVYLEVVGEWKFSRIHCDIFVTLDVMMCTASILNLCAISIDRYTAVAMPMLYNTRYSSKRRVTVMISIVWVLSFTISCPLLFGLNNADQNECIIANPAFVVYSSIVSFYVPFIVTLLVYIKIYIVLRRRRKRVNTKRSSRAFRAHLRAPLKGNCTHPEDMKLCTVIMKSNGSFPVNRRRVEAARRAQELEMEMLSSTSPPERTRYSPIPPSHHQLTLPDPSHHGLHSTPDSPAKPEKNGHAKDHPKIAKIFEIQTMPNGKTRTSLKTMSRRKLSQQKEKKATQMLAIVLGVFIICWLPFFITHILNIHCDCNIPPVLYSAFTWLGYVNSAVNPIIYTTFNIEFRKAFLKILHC
Sequence of KiSS-1 receptor (Homo sapiens) (Q969F8 whole entry, looked up): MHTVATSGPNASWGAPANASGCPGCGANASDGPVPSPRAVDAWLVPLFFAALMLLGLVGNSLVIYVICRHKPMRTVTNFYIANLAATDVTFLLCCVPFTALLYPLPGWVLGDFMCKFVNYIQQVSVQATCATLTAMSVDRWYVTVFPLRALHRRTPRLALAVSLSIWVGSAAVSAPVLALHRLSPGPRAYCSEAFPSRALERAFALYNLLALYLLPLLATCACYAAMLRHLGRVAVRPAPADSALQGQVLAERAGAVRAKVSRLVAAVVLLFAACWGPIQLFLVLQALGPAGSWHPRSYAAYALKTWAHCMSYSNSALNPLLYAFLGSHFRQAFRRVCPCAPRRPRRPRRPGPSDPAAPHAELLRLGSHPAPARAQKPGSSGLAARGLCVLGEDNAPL

CC[N+](CC)(CC)CCOc1cccc(OCC[N+](CC)(CC)CC)c1OCC[N+](CC)(CC)CC
inactive: Potency [1] | Potency [2] | Potency [3] | outcome [4] | outcome [5] | Potency [6] | Potency [7] | Potency [8] | Potency [9] | Potency [10] | Potency [11] | Potency [12] | Potency [13] | Potency [14] | Potency [15]

CCCCNc1ccc(C(=O)OCCN(C)C)cc1
inactive: Potency [1] | Potency [2] | Potency [3] | outcome [4] | outcome [5] | Potency [6] | Potency [7] | Potency [8] | Potency [9] | Potency [10] | Potency [11] | Potency [12] | Potency [13] | Potency [14] | Potency [15]

CN1C[C@@H]2C[C@H]1CN2c1cc2c(cc1F)c(=O)c(C(=O)O)cn2C1CC1
inactive: activity change, negative = cytotoxicity [1] -0.599% [at 19 µM] | activity, positive = activation [2] -6.17% [at 19 µM] | activity change [3] -0.0937% [at 11.8 µM, hits give high values] | activation [4] -1.39% [at 15.8 µM] | activation [5] 0.573% [at 11.8 µM] | activation [6] 9.29% [at 13.5 µM] | activation [7] 1.2% [at 13.6 µM] | activity change, negative = cytotoxicity [8] 13.7% [at 13.5 µM] | activity change, negative = cytotoxicity [9] 4.47% [at 13.5 µM] | activity change, negative = cytotoxicity [10] 10.7% [at 13.5 µM] | activation [11] 6.22% [at 13.5 µM] | activity change, negative = inhibition [16] 13.7% [at 18.9 µM] | activity change, negative = inhibition [13] -1.81% [at 19 µM] | activation [14] 2.8% [at 19 µM] | activity change, negative = inhibition [15] -0.654% [at 18.9 µM]

CCCN1C[C@H](CSC)C[C@@H]2c3cccc4[nH]cc(c34)C[C@H]21
inactive: Potency [1] | Potency [2] | Potency [3] | outcome [4] | outcome [5] | Potency [6] | Potency [7] | Potency [8] | Potency [9] | Potency [10] | Potency [11] | Potency [13] | Potency [15]

O=C(O)CCNC(=O)c1ccc(N=Nc2ccc(O)c(C(=O)O)c2)cc1
inactive: Potency [1] | Potency [2] | Potency [3] | outcome [4] | outcome [5] | Potency [6] | Potency [7] | Potency [8] | Potency [9] | Potency [10] | Potency [11] | Potency [16] | Potency [13] | Potency [14] | Potency [15]

CC(=O)[C@@]1(O)CC[C@H]2[C@@H]3C[C@H](C)C4=CC(=O)CC[C@]4(C)[C@H]3CC[C@@]21C
inactive: Potency [1] | Potency [2] | Potency [3] | outcome [4] | outcome [5] | Potency [6] | Potency [7] | Potency [8] | Potency [9] | Potency [10] | Potency [11] | Potency [13] | Potency [14] | Potency [15]

CC(=O)CCCCn1c(=O)c2c(ncn2C)n(C)c1=O
inactive: Potency [1] | Potency [2] | Potency [3] | outcome [4] | outcome [5] | Potency [6] | Potency [7] | Potency [8] | Potency [9] | Potency [10] | Potency [11] | Potency [12] | Potency [13] | Potency [14] | Potency [15]

CC12CCC(CC1=O)C2(C)C (stereo unspecified)
inactive: Potency [1] | Potency [2] | Potency [3] | outcome [4] | outcome [5] | Potency [6] | Potency [7] | Potency [8] | Potency [9] | Potency [10] | Potency [11] | Potency [12] | Potency [16] | Potency [13] | Potency [14] | Potency [15]

CC(=O)O[C@H]1C[C@@H]2CC[C@@H]3[C@H](CC[C@@]4(C)[C@H]3C[C@H]([N+]3(C)CCCCC3)[C@@H]4OC(C)=O)[C@@]2(C)C[C@@H]1N1CCCCC1
inactive: Potency [1] | Potency [2] | Potency [3] | outcome [4] | outcome [5] | Potency [6] | Potency [7] | Potency [8] | Potency [9] | Potency [10] | Potency [11] | Potency [12] | Potency [16] | Potency [13] | Potency [14] | Potency [15]

C#C[C@]1(OC(C)=O)CC[C@H]2[C@@H]3CCC4=C[C@@H](OC(C)=O)CC[C@@H]4[C@H]3CC[C@@]21C
inactive: Potency [1] | Potency [2] | Potency [3] | outcome [4] | outcome [5] | Potency [6] | Potency [7] | Potency [8] | Potency [9] | Potency [10] | Potency [11] | Potency [12] | Potency [13] | Potency [14] | Potency [15]

CC(C)NCC(O)c1ccc(NS(C)(=O)=O)cc1 (stereo unspecified)
inactive: Potency [1] | Potency [2] | Potency [3] | outcome [4] | outcome [5] | Potency [6] | Potency [7] | Potency [8] | Potency [9] | Potency [10] | Potency [11] | Potency [12] | Potency [16] | Potency [14] | Potency [15]

Cc1ccnc(NS(=O)(=O)c2ccc(N)cc2)n1
inactive: Potency [1] | Potency [2] | Potency [3] | outcome [4] | outcome [5] | Potency [6] | Potency [7] | Potency [8] | Potency [9] | Potency [10] | Potency [11] | Potency [12] | Potency [16] | Potency [13] | Potency [15]

CN1CCN(C(c2ccccc2)c2ccccc2)CC1
inactive: Potency [1] | Potency [2] | Potency [3] | outcome [4] | outcome [5] | Potency [6] | Potency [7] | Potency [8] | Potency [9] | Potency [10] | Potency [11] | Potency [12] | Potency [16] | Potency [13] | Potency [14] | Potency [15]

CCN1CCN(c2cc3c(cc2F)c(=O)c(C(=O)O)cn3C2CC2)CC1
inactive: Potency [1] | Potency [2] | Potency [3] | outcome [4] | outcome [5] | Potency [6] | Potency [7] | Potency [8] | Potency [9] | Potency [10] | Potency [11] | Potency [15]

COC(=O)C(c1ccccc1Cl)N1CCc2sccc2C1 (stereo unspecified)
inactive: Potency [1] | Potency [2] | Potency [3] | outcome [4] | outcome [5] | Potency [6] | Potency [7] | Potency [8] | Potency [9] | Potency [10] | Potency [11] | Potency [13] | Potency [14] | Potency [15]
